Screening results as filed in PubChem.
This is a sample that favours compounds with a hit; in the whole collection about 11% have one here.
AmpC detergent – qHTS Inhibitors of AmpC Beta-Lactamase (assay with detergent). P00811. AmpC hydrolysis of nitrocefin, absorbance 480 nm, 0.01% Triton. Potency, µM (top dose mostly 114 µM), for the others: at the highest dose activity change, negative = inhibition, actives largely listed as inhibitors. 0.041% of 370,000 active. AID 485294, 2010;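 note: 0% = no-compound wells and -100% = no-enzyme wells; nearly all actives have a fitted effect of over 25% in size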
Target sequence (P00811 whole entry, looked up): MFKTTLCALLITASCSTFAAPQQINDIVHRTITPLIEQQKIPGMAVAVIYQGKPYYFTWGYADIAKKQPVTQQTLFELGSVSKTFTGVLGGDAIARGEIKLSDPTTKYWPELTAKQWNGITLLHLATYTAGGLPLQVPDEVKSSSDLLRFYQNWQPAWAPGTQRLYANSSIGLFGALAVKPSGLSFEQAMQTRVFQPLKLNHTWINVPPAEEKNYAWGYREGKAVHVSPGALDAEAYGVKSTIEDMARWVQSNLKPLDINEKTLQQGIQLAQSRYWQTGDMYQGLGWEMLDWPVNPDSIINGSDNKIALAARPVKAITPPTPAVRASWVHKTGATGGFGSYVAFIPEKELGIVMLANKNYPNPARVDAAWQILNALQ
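AmpC (5.3 nM in the dispensed reagent) in 20 mM phosphate pH 7.0 with 0.01% (detergent screen) or 0.0001% Triton X-100 was preincubated with compounds for 15 min at room temperature. Nitrocefin was then added from an 800 uM solution, and hydrolysis was followed at 480 nm.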
AmpC inh no detg – qHTS Inhibitors of AmpC Beta-Lactamase (assay without detergent); P00811; AmpC nitrocefin hydrolysis, absorbance 480 nm, 0.0001% Triton; Potency, µM (doses to about 57.1 µM), for inactives: at the top dose activity change, negative = inhibition, actives largely listed as inhibitors; 0.52% of 330,000 active;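 note: plate controls were no compound for no effect and no enzyme for full effect; nearly all actives have a fitted effect of over 20% in size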
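20 mM phosphate pH 7.0 + 0.01% (detergent screen) or 0.0001% Triton X-100; 5.3 nM AmpC reagent; cpd preinc 15 min RT; nitrocefin (800 uM stock) to start; A480 q20 s × 4 min; Activity was normalised to no-enzyme and no-compound control wells.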
Pf growth 48h – Primary qHTS for delayed death inhibitors of the malarial parasite plastid, 48 hour incubation; AID 504832, 2011; 5.9% of 310,000 active; Potency, µM (titrated, usually from 28.7 µM), inactives show top-dose activity change, negative = inhibition, usual class: inhibitors; P. falciparum luciferase growth in erythrocytes, 48 h
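Firefly luciferase activity from engineered P. falciparum reports growth; inhibitors lower the luminescent signal. Cultures contained 2% hematocrit erythrocytes at 0.1% final parasitemia.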
HCV inh – qHTS Assay for Inhibitors of Hepatitis C Virus (HCV); Potency, µM (series often up to 41.8 µM), without a hit: at the top dose activity change, negative = inhibition, hits mostly inhibitors; Huh7.5.1 HCVcc-Cre infection, luciferase reporter, 44 h; 3.4% of 340,000 active
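Compounds are dispensed onto cells plated 4 h earlier at 1,000 per well, with HCVcc-Cre virus (about 0.5 moi) added next. Following 44 h of culture, luminescent signal is measured for 15 sec after 15 min with substrate at room temperature.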
AMA1 RON2 block – qHTS for Inhibitors of AMA1-RON; Towards Development of Antimalarial Drug Lead: Primary Screen | 0.2% of 360,000 active | Potency, µM (top dose mostly 58.2 µM), for the others: top-dose activity change, negative = inhibition, most hits filed as inhibitors | AlphaScreen AMA1-biotinylated RON2 peptide binding;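 note: 0% = vehicle wells and -100% = peptide control; nearly all actives have a fitted effect of over 45% in size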
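AMA1 (3D7) with his tag at 25 nM final met compounds first, then biotinylated RON2 peptide at 25 nM; detection used donor plus acceptor beads, 10 µg/mL apiece, read by AlphaScreen after 30 min at room temperature.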
Pf growth 96h – Primary qHTS for delayed death inhibitors of the malarial parasite plastid, 96 hour incubation. P. falciparum luciferase reporter growth, 96 h. Potency, µM (titrated, usually from 28.7 µM), for inactives: at the top dose activity change, negative = inhibition, hits mostly inhibitors. 6.9% of 320,000 active. AID 504834, 2011
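Two parasite generations (96 h, 37 C, 5% CO2) of compound exposure in infected erythrocytes (0.05% parasitemia, 2% hematocrit). Luciferase-reporter P. falciparum; decreased luminescence indicates inhibited growth, aimed at apicoplast-acting delayed death.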
* marks the source's active call; other numbers are inactive results; ? = inconclusive; / = no result shown; [ ] = dose if it differs, or a comment. Calls come from the whole dose curve; as a rule, active = well fitted curve in the direction sought with a large enough effect; inconclusive = small, poorly fitted or top-dose-only effect, or another doubt; inactive = no such curve, though single readings can be large; an effect the other way counts as inactive or inconclusive. Unless noted, % is set by controls: 0 for no effect and ±100 for the full control effect; potency is the fitted concentration of half-maximal effect.

SMILES	AmpC detergent	AmpC inh no detg	Pf growth 48h	HCV inh	AMA1 RON2 block	Pf growth 96h
Cc1cc(-c2ccc(C)c(S(=O)(=O)N3CCN(C(=O)c4ccco4)CC3)c2)on1	4%	105%	4%	-16%	-12%	?
Cc1cccc(N=C2NN=C(c3ccccc3F)CS2)c1C	0%	13µM*	-31%	?	-13%	0%
CCOc1ccc(-c2cn(CCC#N)cn2)cc1	-3%	-21%	30%	4%	0%	6.6µM*
CCOc1ccc2c(c1)C(C)=CC(C)(C)N2C(=O)Nc1ccccc1	?	-18%	/	-5%	-25%	15µM*
CCOc1ccccc1CN(CCc1ccc2c(c1)OCO2)Cc1cc(OC)c(OC)cc1OC	-4%	/	/	/	/	/
Cc1nn2c(C)c(C(=O)NC(C)(C)C)cnc2c1-c1ccc(F)cc1	3%	/	/	/	/	/
Cc1c(C)n(C)c2ccc(C(=O)NCCc3ccc(Cl)cc3)cc12	4%	/	/	/	/	/
COc1ccc2cc(CO)c3cc(OC)c(OC)cc3c2c1	/	-1%	/	13µM*	-1%	/
CCOc1cccc(C2c3c(oc4ccccc4c3=O)C(=O)N2c2nc(C)c(C(=O)OC)s2)c1 (stereo unspecified)	-4%	/	/	/	/	/
O=C(COc1ccc(S(=O)(=O)N2CCOCC2)cc1)NCCCn1ccnc1	-11%	-9%	-4%	10%	-18%	-14%
Cc1cccc(CCNC(=O)C2CCCN(c3ncnc4c3nc3n4CCCCC3)C2)c1 (stereo unspecified)	-1%	130%	?	?	1%	12µM*
c1csc(-c2cn3ccc4ccccc4c3n2)c1	-9%	-10%	0.26µM*	-29%	13%	105%
O=C1c2ccccc2C(O)(c2ccccc2)N1c1ccncc1 (stereo unspecified)	?	-25%	12µM*	20%	-3%	?
Cc1ccc(-c2cc(C(F)F)nc(NCc3cccnc3)n2)cc1	-2%	35%	13µM*	6.3µM*	?	17%
COc1ccc(C2c3ccc4ccccc4c3Oc3ncn(CCN(C)C)c(=N)c32)cc1 (stereo unspecified)	2%	74%	2.3µM*	2.8µM*	-13%	?
O=C(c1cc(C2CC2)nc2ccc(Br)cc12)N1N=C(C(F)F)CC1(O)C(F)F (stereo unspecified)	-5%	-28%	?	?	67%	9.3µM*
C#CCn1c(S(=O)(=O)Cc2ccc(F)cc2)nc(-c2ccccc2)c1-c1ccccc1	?	-24%	?	?	-19%	8.3µM*
Cc1nn(-c2ccc(N3CCCC3)nn2)c(C)c1CCC(=O)NCc1ccc(OC(C)C)cc1	23%	/	/	/	/	/
Cn1c(CNC(=O)CSc2nc(-c3ccccc3F)nc3cc(=O)[nH]n23)nc2ccccc21	2%	/	/	/	/	/
COc1ccccc1CNC(=O)CCc1c(C)c2cc3c(C)c(C)oc3cc2oc1=O	4%	/	/	/	/	/
c1ccc(C2=NNC(c3ccco3)=Nc3ccccc32)cc1	5%	-12%	?	-7%	16%	30%
CCOc1ccc(CCNC(=O)C(CC)n2nc(C)c3c(C)n(-c4ccccc4)nc3c2=O)cc1 (stereo unspecified)	20%	/	/	/	/	/
CCc1nnc(NC(=O)CN2CCN(Cc3ccc(C)cc3)CC2)s1	-4%	1%	-12%	5%	69%	9.3µM*
CCOc1cc(C(=O)Nc2ccc(NC(C)=O)cc2)ccc1OCC(=O)N1CCCCC1	?	-4%	-19%	?	0%	12µM*
COC(=O)c1[nH]c2ccc(Br)cc2c1NC(=O)C(C)N1CCN(C2CCCCC2)CC1 (stereo unspecified)	-10%	50%	?	-4%	0%	2.1µM*
SMILES	AmpC detergent	AmpC inh no detg	Pf growth 48h	HCV inh	AMA1 RON2 block	Pf growth 96h
COC(=O)c1cn(NC(=O)c2ccc(OC)c([N+](=O)[O-])c2)c(=O)c2ccccc12	1%	-36%	1%	-3%	-16%	?
O=C(c1ccc(Cl)c(S(=O)(=O)Nc2ccccc2C(=O)N2CCc3ccccc3C2)c1)N1CCc2ccccc2C1	1%	-11%	10µM*	?	-17%	?
CCn1cc(C(=O)OCC(=O)Nc2cccc(C(C)=O)c2)c(=O)c2ccc(C)nc21	10%	/	/	/	/	/
COc1ccc(C)cc1NC(=O)COc1cc(=O)n(C)c2ccccc12	9%	/	/	/	/	/
Clc1ccc2c(c1)-n1cc(-c3ccccc3)nc1CO2	-6%	/	/	/	/	/
Cc1cccc(C)c1Nc1c(-c2ccc(Cl)s2)nc2ncccn12	-3%	/	/	/	/	/
CC(C)(C)NC(=O)[C@@H]1C[C@@H]2CCCC[C@@H]2CN1C[C@@H](O)[C@H](Cc1ccccc1)NC(=O)[C@H](CC(N)=O)NC(=O)c1ccc2ccccc2n1	?	400%	?	?	16%	15µM*
COc1ccccc1C1NC(=O)NC(C)=C1C(=O)OCc1ccccc1 (stereo unspecified)	-13%	-4%	32%	-28%	0%	3%
CCn1c(C)cc2c(c1=O)C(c1ccccc1)C(C(=O)OC)=C(N)O2 (stereo unspecified)	-5%	-13%	3%	-18%	10%	278%
CC(=O)c1c(C)nc2sc3c(=N)n(N)cnc3c2c1-c1ccc(Cl)cc1	?	40%	?	?	10%	13µM*
CCN1CCN(C(=O)Cn2c(-c3cccs3)cc3cc(Cl)ccc32)CC1	3%	/	/	/	/	/
CCCCNC(=O)[C@@](CC)(ONc1ccccc1C(F)(F)F)c1cccc2ccccc12	2%	-17%	8.3µM*	6%	-25%	?
CCCn1c(=N)n(CC(=O)c2cccs2)c2ccccc21	?	-6%	-5%	-13%	4%	27%
Cc1ccc(-c2csc(N3CCN(CCCn4c(-c5ccncc5)nc5ccccc54)CC3)n2)cc1	6%	144%	?	?	-18%	2.6µM*
COc1ccc(CCNCc2c(C(=O)O)c(C)n(Cc3ccccc3C)c2C)c(OC)c1	15%	/	/	/	/	/
Cc1ccc(CCNC(=O)CCCn2c(=O)c3cccn3c3ccc(F)cc32)cc1	-2%	/	/	/	/	/
Nc1ccc(N2CCCCC2)cc1N1CCCCC1	-8%	27%	3.3µM*	?	?	38%
CCC(CC)C(=O)Nc1cc([N+](=O)[O-])ccc1Cl	-9%	-14%	-1%	-15%	-19%	7.4µM*
Cc1ccc(C)c(N2CCN(CCCNC(=O)Cn3cccc3C(=O)c3ccccc3C)CC2)c1	-1%	195%	?	11µM*	-17%	44%
Cc1ccc(CNC(=O)C2CC(c3cccc([N+](=O)[O-])c3)=NO2)cc1 (stereo unspecified)	3%	-4%	2.6µM*	?	2%	42%
